Results reported in the supplement of paper PMC3545927.
The list shows a part of the results. No count for the full screen is at hand.

Target: furin, P09958
Experiment: furin cleavage Z-score vs untreated control; higher = more cleavage, active = 3.5 or more, inactive = 1 or less, 8 variable residues between constant flanks
In short: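 Cleavage by purified furin was measured on 8-mer peptides fused to a cDNA oligonucleotide and held on magnetic beads by their N-terminus. Reactions (0.01 ml, 1:10 enzyme:substrate) ran 7.5, 15 or 30 min in 50 mM HEPES pH 7.5 with CaCl2 and NaCl. Released DNA was adapter-tagged by PCR and sequenced, with read counts giving abundance. Log counts versus furin-free reactions were lowess-adjusted and scaled by median absolute deviation to give the cleavage Z-score.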

Chain of furin, P09958 (P09958 whole entry): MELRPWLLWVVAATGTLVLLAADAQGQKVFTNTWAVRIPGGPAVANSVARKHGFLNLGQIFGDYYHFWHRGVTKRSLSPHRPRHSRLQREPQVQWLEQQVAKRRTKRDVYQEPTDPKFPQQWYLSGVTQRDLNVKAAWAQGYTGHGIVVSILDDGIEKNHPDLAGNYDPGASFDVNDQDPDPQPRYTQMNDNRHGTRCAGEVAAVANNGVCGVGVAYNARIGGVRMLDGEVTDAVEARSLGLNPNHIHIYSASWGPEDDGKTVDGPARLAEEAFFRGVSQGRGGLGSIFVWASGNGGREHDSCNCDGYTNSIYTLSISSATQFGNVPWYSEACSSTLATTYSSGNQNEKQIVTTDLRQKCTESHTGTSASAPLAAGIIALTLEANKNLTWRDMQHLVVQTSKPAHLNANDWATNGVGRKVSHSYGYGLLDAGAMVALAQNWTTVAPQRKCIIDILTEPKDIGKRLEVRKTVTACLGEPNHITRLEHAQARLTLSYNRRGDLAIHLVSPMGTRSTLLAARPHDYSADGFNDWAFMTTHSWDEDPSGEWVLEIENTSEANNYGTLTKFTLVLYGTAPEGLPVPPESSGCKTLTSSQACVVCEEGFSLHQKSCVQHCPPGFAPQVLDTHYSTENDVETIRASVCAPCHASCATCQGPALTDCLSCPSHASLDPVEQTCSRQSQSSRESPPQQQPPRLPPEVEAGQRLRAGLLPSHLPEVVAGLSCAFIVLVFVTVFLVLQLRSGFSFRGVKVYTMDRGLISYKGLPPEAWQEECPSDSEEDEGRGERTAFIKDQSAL

| Sequence | furin cleavage Z-score (7.5 min) | furin cleavage Z-score (15 min) | furin cleavage Z-score (30 min) |
| --- | --- | --- | --- |
| CAVPCCSMSYAGNASASA [HC2019] | -0.257 (inactive) | 0.638 (inactive) | 1.91 |
| CAEQTTPCSGAGNASASA [HC1982] | -1.3 (inactive) | -0.293 (inactive) | 0.257 (inactive) |
| CASPLLLTTTAGNASASA [HC492] | -0.516 (inactive) | -0.474 (inactive) | -1.67 (inactive) |
| CAESVVCCSMAGNASASA [HC2137] | -0.35 (inactive) | -0.242 (inactive) | -0.275 (inactive) |
| CAEEEVPCHRAGNASASA [HC2452] | -0.0801 (inactive) | -0.749 (inactive) | -0.159 (inactive) |
| CADAVILLMCAGNASASA [HC596] | -0.491 (inactive) | 1.35 | 0.744 (inactive) |
| CAREKRLLYSAGNASASA [FS-3218] | -0.25 (inactive) | 0.302 (inactive) | -0.105 (inactive) |
| CAREKRSEYSAGNASASA [FS-1852] | 3.09 | 3.81 (active) | 3.2 |
| CALLCRHKRKAGNASASA [FS-1359] | 7.93 (active) | 9.24 (active) | 8.25 (active) |
| CARGPRGKGKAGNASASA [FS-1893] | -0.459 (inactive) | -0.333 (inactive) | -2.1 (inactive) |
| CAIEFRHKRKAGNASASA [FS-1535] | -1.35 (inactive) | 1.39 | 3.89 (active) |
| CATIMAKNEVAGNASASA [HC1439] | 1.57 | 1.43 | 0.513 (inactive) |
